# Source: PubChem BioAssay
# CHRM1 antagonist = human M1 muscarinic receptor antagonists, primary screen, CHO-K1 cells, Fluo-8 calcium fluorescence, 1536-well; actives 1.3% (n = 360,000); inhibition, % at 3 µM; CHO-K1 hM1, ACh EC80 antagonist;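 active means percent inhibition above its own plate's cutoff, namely the mean of that plate's compound wells plus 3 SD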;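 further: peak over basal fluorescence ratio during 140 s after agonist addition; 0% = ACh EC80 plus DMSO and 100% = DMSO alone without agonist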
# Target sequence (P11229 whole entry, looked up): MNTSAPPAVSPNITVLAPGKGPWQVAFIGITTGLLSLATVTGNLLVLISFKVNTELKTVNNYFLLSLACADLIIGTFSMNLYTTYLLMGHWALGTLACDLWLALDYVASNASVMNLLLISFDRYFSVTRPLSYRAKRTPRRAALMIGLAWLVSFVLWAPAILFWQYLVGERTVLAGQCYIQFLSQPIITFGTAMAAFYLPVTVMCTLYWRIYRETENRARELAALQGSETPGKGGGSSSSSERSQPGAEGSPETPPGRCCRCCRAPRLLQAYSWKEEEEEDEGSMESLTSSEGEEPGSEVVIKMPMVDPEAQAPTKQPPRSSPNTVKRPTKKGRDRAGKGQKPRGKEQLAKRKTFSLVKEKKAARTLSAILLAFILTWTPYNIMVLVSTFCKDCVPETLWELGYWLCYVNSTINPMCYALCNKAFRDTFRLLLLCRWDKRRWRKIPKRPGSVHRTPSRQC
# M1 PAM parental = nonselective calcium activators in parental CHO-K1 cells, primary screen, counter-screen for M1 PAM project, cell-based, Fluo-8 calcium fluorescence, full deck, 1536-well. ATP EC20; 0% at ATP EC20, 100% at ATP max. activation, % at 3 µM. actives 0.02% (n = 360,000);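 active means activation above the run cutoff, the mean activation of all test compounds plus 3 SD, cut at about 40% in these data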;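 further: peak over basal fluorescence ratio in a 140 s read after ATP addition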
# CHO-K1 Ca antag = counter-screen for M1 antagonists: effect in parental CHO-K1 cells; ATP-induced calcium, Fluo-8 fluorescence; inhibition, % at 3 µM; actives 0.6% (n = 360,000);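 active means inhibition above a per-plate cutoff, the plate's mean sample inhibition plus 3 SD, cut at about 24% in these data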;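 further: 0% = DMSO plus EC80 ATP and 100% = DMSO alone without ATP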
# CHO-K1 Ca ag = counter-screen for M1 agonists: effect in parental CHO-K1 cells; Fluo-8 calcium fluorescence; scaled to maximal ATP response, vehicle zero; activation, % at 3 µM; actives 0.48% (n = 360,000); AID 602248, 2012; in the data active means activation above about 15%;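 further: untransfected CHO-K1 host cells lacking M1 receptor as counterscreen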
# CHRM1 agonist = human M1 muscarinic receptor agonists, primary screen, Fluo-8 calcium fluorescence, CHO-K1 cells, HTS. activation, % at 3 µM. actives 0.33% (n = 360,000). Muscarinic acetylcholine receptor M1 (Homo sapiens), P11229. CHO-K1 hM1, agonist mode; 0% DMSO, 100% acetylcholine EC100;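 active means activation above the run's mean compound activation plus 3 SD, cut at about 16% in these data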;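 further: peak over basal fluorescence ratio within a 140 s kinetic read after compound addition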
# CHRM1 PAM = human M1 muscarinic receptor positive allosteric modulators, primary screen, CHO-K1 cells, Fluo-8 calcium fluorescence, 1536-well; Muscarinic acetylcholine receptor M1 (Homo sapiens), P11229; CHO-K1 hM1, ACh EC20; 0% = ACh EC20, 100% = maximal ACh; activation, % at 3 µM; actives 0.088% (n = 360,000); AID 588819, 2011; in the data active means activation above about 19%, passing the limit was not always enough
# * hit, by the source's call; . = no result given. Compounds with a hit are over-represented: about 2.4% of the library has one in this group of screens.
SMILES,CHRM1 antagonist,M1 PAM parental,CHO-K1 Ca antag,CHO-K1 Ca ag,CHRM1 agonist,CHRM1 PAM
CC12CNCC(C)(CN(C(c3ccccc3)c3ccccc3)C1)C2,59*,-5,15,0,-6,-22
CCC(NC(=O)c1ccc2nc(Cc3ccc(OC)cc3)oc2c1)c1ccncc1 (stereo not given),30,0,1,15*,5,-14
CCC(=O)c1ccc(OCC(=O)Nc2cccc(S(=O)(=O)N3CCCCCC3)c2)cc1,47*,-15,36*,18*,1,-18
COc1ccc(/C(C)=N/NC(=O)CNC(=O)/C=C\c2ccccc2OC)c(OC)c1,-9,19,-15,0,-5,3
O=C1CSC(=S)N1N=Cc1ccc(Cl)s1,-15,5,-11,1,-2,5
CC(=O)OC(C[N+]1(C)CCCCCC1)c1ccccc1 (stereo not given),57*,18,-11,2,-10,-28
CCCCCC1CC(=O)NC1(C(=O)OCC)C(=O)OCC (stereo not given),40*,-8,0,3,-1,-23
CN(CC(=O)Nc1ccc(Cl)c(Cl)c1)CC(=O)N1CCCCCC1,71*,-3,11,3,-6,-29
O=[N+]([O-])c1nn(-c2ccc3c(c2)OCCO3)n(O)c1=NC1CCN(Cc2ccccc2)CC1,47*,-8,16,0,-9,-25
O=C(CCNC(=O)c1ccc(Cl)cc1)Nc1cccc(S(=O)(=O)N2CCCCCC2)c1,-12,13,5,2,-4,9
O=C(Cc1ccc([N+](=O)[O-])cc1)Nc1cc(C(F)(F)F)cc(C(F)(F)F)c1,29,-21,29*,3,0,-13
CCC1CCCCN1C/C=C/c1ccccc1[N+](=O)[O-] (stereo not given),89*,19,-13,1,-8,-20
COc1ccc(CN2CCNC(=O)C2CC(=O)NCC(C)(C)N2CCOCC2)cc1C (stereo not given),-15,10,-11,1,4,8
COc1ccc(/C=C/c2nc(-c3ccccc3)cc(=O)[nH]2)cc1,-8,7,0,1,0,10
c1ccc(CN2CCCC3(CCCN(Cc4nc(CC5CC5)no4)C3)C2)cc1 (stereo not given),19,19,-3,0,-8,-13
Cc1ccc(S(=O)(=O)c2c(N)n(NC(=O)c3ccccc3C)c3nc4ccccc4nc23)cc1,-7,19,0,2,-5,3
O=C1C(=Cc2ccc(F)cc2)CCc2ccccc21,.,7,-11,1,.,.
O=C1CCCN1CCCNCC(=O)N1c2ccccc2Sc2ccccc21,77*,19,-16,0,-6,-24
COc1ccc(-c2ccc(NC(=O)c3ccco3)cc2)nn1,-8,5,-4,1,-3,7
CC1CCN(C(=O)N2c3ccccc3Sc3ccccc32)CC1,-10,5,-8,0,-7,-6
Cc1ccc(/C=N/NC(=O)c2nnn(-c3nonc3N)c2-c2ccccc2)o1,-5,20,-9,22*,9,3
O=C(CN1CCCC1)N1c2ccccc2Sc2ccc(C(F)(F)F)cc21,99*,14,-15,1,-6,-19
O=C(c1ccc(S(=O)(=O)Nc2ccc(F)cc2)cc1)N1CCN(c2ccccn2)CC1,37*,-12,10,17*,0,-20
Cc1ccc(C(=O)N(CC(=O)NC2CCCC2)c2ccccc2Cl)s1,-15,10,-7,0,-4,9
Cc1ccccc1CN1CCN(CC2CC3C=CC2C3)CC1 (stereo not given),54*,-3,4,0,-6,-21
SMILES,CHRM1 antagonist,M1 PAM parental,CHO-K1 Ca antag,CHO-K1 Ca ag,CHRM1 agonist,CHRM1 PAM
CC(C)c1cc(CN2C(C)COCC2C)cc(C(C)C)c1O (stereo not given),-4,3,-14,0,-5,1
Cc1ccsc1CN(C)C(=O)CN1C(=O)NC(c2ccccc2)(c2ccccc2)C1=O,-2,14,-10,3,-2,4
COc1cc(Cn2c3ccc(NC(=O)CCc4ccc(O)cc4)cc3c(=O)n2C)ccc1F,-6,7,-4,1,-6,-2
Cc1ccc2nc(N)nnc2c1,-17,20,-14,1,1,11
Fc1cccc(Nc2c3c(nc4ccccc24)CCC3)c1,-12,4,0,4,-8,6
OCC1OC(n2cnc3c(SCc4ccccc4)nc(NO)nc32)C(O)C1O (stereo not given),71*,12,-15,1,-9,-30
CC(C)(C)NC(=O)C1(C)CCC(=O)N1CC(F)(F)F (stereo not given),8,0,24*,0,3,3
O=S(=O)(/N=S1\CC=CCN1S(=O)(=O)c1ccccc1)c1ccccc1 (stereo not given),4,14,-5,35*,38*,5
Cc1nc2c(OCc3ccc(Cl)cc3Cl)cccn2c1N(C)Cc1cccs1,16,6,-4,1,-6,-13
CCN(CC)S(=O)(=O)c1ccc(N2CCN(c3ccccc3OC)CC2)c(N)c1,34*,-21,17,12,1,-18
COc1cccc(NC(=O)COC(=O)CCCC2=NS(=O)(=O)c3ccccc3N2)c1,-3,7,-17,0,-2,3
Cn1c(SCC(=O)N2c3ccccc3Sc3ccc(Cl)cc32)nnc1-c1ccco1,-3,-10,-9,3,-13,-12
Cc1ccc(CN2C(=O)CSc3ccc(C(=O)NCCN4CCOCC4)cc32)cc1,-8,-1,3,0,-5,5
Cc1cc2oc(C(=O)NCc3ccccc3)cc(=O)c2cc1C,81*,-12,13,-1,-7,-31
O=C(O)C1CC=CCC1C(=O)Nc1ccccc1 (stereo not given),-5,-6,25*,0,-2,9
O=C(COC(=O)c1cc(-c2ccccc2)nc2ccccc12)NCC1CCCO1 (stereo not given),-3,2,-9,1,-5,3
Cc1ccc(Nc2nc(N)nc(N)c2N=O)cc1Cl,.,32,-36,36*,.,.
